# From PubChem BioAssay AID1508642 (National Center for Advancing Translational Sciences (NCATS), 2021)
# The campaign covered roughly 43,000 compounds. About 200 (0.47%) were called active. Another 12% or so got no clear call; they are omitted. The sample as a whole holds a higher share of actives than the screen did. Values without a mark were called inactive. Calls come from the whole dose curve; as a rule, active = well fitted cell-killing curve with a large enough effect; inconclusive = small, poorly fitted or top-dose-only effect, or effect the other way; inactive = flat fitted curve, though single readings scatter.
# Assay: Cell viability qHTS assay in S16 Pmp22-F2sN cells; note: nearly all actives have a fitted effect of over 65% in size
# Settings: S16 Pmp22-F2sN Schwann cells (luciferase reporters placed in the Pmp22 gene) viability, CellTiter-Glo, 24 h; series mostly up to 57.5 µM; activity change, negative = cytotoxicity: at the top concentration
# Text: Assay Provider: Jim Inglese Ph.D. National Center for Advancing Translational Science, National Institutes of Health, Rockville, MD CMT is a heterogeneous group of neurological disorders that affect approximately 1 in 2,500 people. In particular, the most common form of CMT, CMT1A is genetically linked to the duplication of the PMP22 gene which leads to Schwann cell overexpression, thus manifesting itself as a typical case of dose-sensitive diseases. To identify small molecule compounds that can mediate the expression of PMP22 we developed a phenotypic assay screening strategy by utilizing genome editing techniques to construct Schwann cell lines containing novel reporter technology to monitor the transcriptional or translational regulation of PMP22. For high sensitivity we use a bioluminescent reporter system embedded in the 3' UTR of the PMP22 gene (S16(c9) Pmp22-F2sN) to identify compounds that inhibit gene expression. […] We can further discriminate the effect of all transcriptionally active molecules on PMP22 translation or stability with an assay that incorporates a short NLuc peptide (HiBiT) at the C-terminus of expressed PMP22 (S16(f8) PMP22-HiBiT) allowing alpha complementation and luminescence detection of membrane-associated PMP22 protein. These assays were screened against the NCATS Sytravon Library Collection. Miniaturization of these assays to 1536-well plate format for quantitative high throughput screening (qHTS) yielded rich data sets immediately from the qHTS assay (S16(c9) Pmp22-F2sN), when compared with data from a cell viability assay (Cell TiterGlo) to identify compounds that decreased the output signals through cellular toxicity to streamline the selection process of actives for subsequent characterization using the HiBiT assay (S16(f8) PMP22-HiBiT).
# Cell viability assay in S16 Pmp22-F2sN cells PROTOCOL TABLE (format as described by Inglese J, Shamu CE and Guy RK. 2007) SEQUENCE No. (e.g., 1, 2, 3, etc.); […] (e.g., Cells, Incubation, Reagent, etc.); VALUE and DESCRIPTION. 1. Cells. Add 500-1,000 cells in 4 uL in growth media (DMEM High Glucose, No Phenol Red media + 10% heat-inactivated FBS + 1% Pen/Strep supplemented media) per well into Greiner 1536-well white/solid bottom high base, TC-treated plates. 2. Compounds. Library compounds and controls added at 23nL per well, transferred by Pin Tool. 3. Incubation. Incubate plates at 37C, 5% CO2, 95% RH for 24 h. 4. Reagent. Add 3uL CellTiter-Glo per well of Greiner 1536-well plates. 5. Incubation. Incubate plates at room temperature for 15 min., protect from light. 6. Detector. FLuc luminescence measured using CCD-based camera (Viewlux). NOTES (numbers refer to Sequence numbers above; values are from representative experiments) 6. Luminescence Read: Clear filter; Exposure = 1 sec, Gain = High, Speed = Slow, Binning = 2X REFERENCES: 1. Inglese J, Shamu CE and Guy RK, Reporting data from high throughput screening of small molecule libraries, Nature Chemical Biology, 2007, 3(8): 438-441. doi.org/10.1038/nchembio0807-438 2. Yasgar A, Shinn P, Jadhav A, Auld DS, Michael S, Zheng W, Austin CP, Inglese J and Simeonov A, Compound Management for Quantitative High-Throughput Screening. J. Assoc. Lab. Auto., 2008, 13: 79-89. doi: 10.1016/j.jala.2007.12.004
# % is set by controls: 0 for no effect and ±100 for the full control effect; potency is the fitted concentration of half-maximal effect.
Compound,"activity change, negative = cytotoxicity",Potency
CCOC(=O)c1c(NC(=O)/C=C/c2ccc(OC)cc2)sc2c1CCC(C)C2 (stereo not drawn),2.92%,–
Cc1nnc(SCc2cc(=O)c3cc(F)ccc3[nH]2)n1C,12.3%,–
COCCN(Cc1ccco1)C(=O)Cn1ncc2c([nH]c3ccccc32)c1=O,0.904%,–
CCOc1ccc(N(Cc2ccccc2)C(=O)c2nc(S(C)(=O)=O)ncc2Cl)cc1,–,3.55 µM (active)
CC(C)(C)c1ccc(S(=O)(=O)N2CCN(C(=O)c3cc(-c4ccc(Br)cc4)n[nH]3)CC2)cc1,2.31%,–
Cc1cc(C)c(NC(=O)c2cc3sc(Cl)cc3n2C)c(C)c1,-0.729%,–
COCCNC(=O)CSc1c(C)cnc2c1c(=O)n(C)c(=O)n2C,2.19%,–
COc1ccc(-c2nc(SCC(=O)N3CCCCC3C)n[nH]2)cc1 (stereo not drawn),0.441%,–
COc1ccccc1CNC(=O)CS(=O)(=O)c1cccc2nsnc12,1.47%,–
Cc1ccc2c(c1)N(C(=O)CCC(=O)NCc1ccccc1F)CC(C)O2 (stereo not drawn),16.2%,–
CCS(=O)(=O)N1CCc2cc(C(=O)N3CCN(c4ccccc4OC)CC3)ccc21,-23.9%,–
CC(=O)c1ccc(NC(=O)COc2ccccc2-c2nc(-c3ccccc3)no2)cc1,3.1%,–
CCCCN(C)c1nnc(NC(=O)Nc2ccc(Br)c(C)c2)s1,7.82%,–
COc1ccc(OC)c(CNC(=O)CN2C(=O)CCn3nc(-c4cn(C)c5ccccc45)cc32)c1,2.98%,–
O=C(NCCCO)C(=O)Nc1c2c(nn1-c1ccc(F)cc1)CSC2,-15.3%,–
Cc1c(Cl)cccc1NC(=O)CCS(=O)(=O)c1ccc2c(c1)oc(=O)n2C,-29%,–
CCc1c(C)sc(NC(=O)C2c3ccccc3Oc3ccccc32)c1C(=O)OC(C)C,0.223%,–
COc1ccc(C)cc1NC(=O)C(=O)NCCc1sc(-c2cccc(C)c2)nc1C,15.9%,–
COc1c(Cl)cc(Cl)cc1C(=O)Nc1cccc2cccnc12,3.69%,–
COc1cc(C(=O)N2CCN(C(=O)COc3cccc(C)c3)CC2)cc(OC)c1OC,8.68%,–

Compound,"activity change, negative = cytotoxicity",Potency
CC(C)CC(NS(=O)(=O)c1ccc2c(c1)oc(=O)n2C)C(=O)NCc1ccccc1Cl (stereo not drawn),-2.2%,–
CCN(CC)CCNC(=O)Cn1ncc2c3ccccc3n(Cc3ccccc3C)c2c1=O,-15.4%,–
Cc1ccc2nc(CN3CCN(S(=O)(=O)c4ccc(C)c(C)c4)CC3)oc2c1,10.1%,–
CC(C)S(=O)(=O)c1oc(-c2ccc(F)cc2)nc1S(=O)(=O)c1ccc(F)cc1,–,3.16 µM (active)
COc1ccc(NC(=O)c2sc3nc(-c4cc5cccc(OC)c5oc4=O)[nH]c(=O)c3c2C)cc1,6.82%,–
Cc1cccc(-n2ncc(C(=O)N3CCC(C)CC3)c2C2CCN(C(=O)OC(C)(C)C)CC2)c1,-0.159%,–
COc1ccc(C2c3c(oc4ccccc4c3=O)C(=O)N2Cc2ccc3c(c2)OCO3)cc1 (stereo not drawn),-4.77%,–
COc1cc(C(=O)NCC(c2ccc(Cl)cc2)N2CCOCC2)cc(OC)c1OC (stereo not drawn),0.597%,–
COC(=O)c1ccc(-c2nc3cc(NC(C)=O)ccc3o2)cc1,5.12%,–
COc1ccc(NC(=O)Cn2c(=O)cc(C)c3c(C)nn(-c4cccc(Cl)c4C)c32)cc1OC,-0.142%,–
CCOC(=O)C1CCN(S(=O)(=O)c2ccc3c(c2)N(C)C(=O)CC(=O)N3C)CC1,9.53%,–
Cc1cccc(N2CCN(C(=O)c3cnc(N4CCCC4)nc3C)CC2)c1C,-0.0488%,–
Cc1ccc2[nH]c3c(=O)n(CC(=O)NC(C)C)ncc3c2c1,17.3%,–
Cc1ccc2nc(COc3ccccc3NC(=O)Nc3ccc(F)c(Cl)c3)cc(=O)n2c1,-13.1%,–
CCOC(=O)c1ccc(NC(=O)Cn2cc(S(=O)(=O)Cc3ccccc3F)c3ccccc32)cc1,12.9%,–
CCCCN(CC)CCCNC(=O)c1nn(C)c2c1CSc1ccccc1-2,-3.98%,–
CCN1CCC(N(Cc2ccc(F)cc2)C(=O)Nc2cc(C)ccc2C)CC1,-12.8%,–
COc1ccc(NC(=O)CN2C(=O)COc3ccc(S(=O)(=O)N4CCOCC4)cc32)cc1,19.3%,–
CCOc1ccccc1NC(=O)Cn1c(=O)n(Cc2ccccc2)c(=O)c2c(C)c(C(=O)N(C)C)sc21,5.8%,–
Cc1ccc(NC(=O)Cn2nnc3sc4c(c3c2=O)CCC(C)C4)cc1 (stereo not drawn),10.1%,–

Compound,"activity change, negative = cytotoxicity",Potency
CCCCS(=O)(=O)c1oc(-c2cccs2)nc1S(=O)(=O)c1ccccc1,–,2.51 µM (active)
O=C(NCCS(=O)(=O)N1CCN(c2ccc(F)cc2)CC1)c1ccccc1Br,-9.89%,–
CCOc1ccc(C(NC(=O)c2cc(OC)c(OC)c(OC)c2)c2cc(Cl)c3cccnc3c2O)cc1 (stereo not drawn),–,1.78 µM (active)
Cc1c(C)n(Cc2ccc(Cl)cc2)c2ccc(C(=O)NCCc3ccc(S(N)(=O)=O)cc3)cc12,-7.69%,–
COc1cc(OC)c(NC(=O)c2cc(S(=O)(=O)N3CCCC3)cn2C)cc1Cl,1.12%,–
Cn1ccc2cc(S(=O)(=O)N3CCCC(C(=O)NCc4ccccc4F)C3)ccc21 (stereo not drawn),-1.54%,–
Cc1cccc(-n2ncc(C(=O)N3CCc4ccccc4C3)c2C2CCN(C(=O)OC(C)(C)C)CC2)c1,-9.84%,–
CCC(=O)N1CCc2cc(S(=O)(=O)NC(C(=O)Nc3ccc(C(C)=O)cc3)C(C)C)ccc21 (stereo not drawn),1.35%,–
CCOc1ccccc1CNC(=O)c1cnc2c(-c3ccc(OCC)c(OCC)c3)c(C)nn2c1C,-2.71%,–
Cc1ccccc1NC(=O)Cn1c(=O)n(Cc2ccco2)c(=O)c2ccc(C(=O)NC3CCCC3)cc21,7.6%,–
CC(=O)N1CCCc2cc(S(=O)(=O)N3CCCC(C(=O)NCc4ccc(Cl)cc4)C3)ccc21 (stereo not drawn),-24.1%,–
COc1ccc(C2=CC(c3ccccc3Cl)n3nc(-c4ccc(Cl)cc4)nc3N2)cc1 (stereo not drawn),-1.8%,–
COc1cccc(N2CCN(S(=O)(=O)c3ccc4c(c3)CCCN4C(C)=O)CC2)c1,-1.03%,–
O=C(CCn1c(=O)c2ccccc2n(Cc2ccc(Cl)cc2)c1=O)NCc1ccc2c(c1)OCO2,16.4%,–
CCOc1ccc(N(CC)C(=O)C2CCN(S(=O)(=O)c3cccc4nonc34)CC2)cc1,17%,–
CSc1oc(-c2cccs2)nc1S(=O)(=O)c1ccc(Br)cc1,-0.0965%,–
O=C(NCCc1ccc(Cl)cc1)c1ccc2c(c1)N(Cc1ccc(F)cc1)C(=O)CS2,-25.4%,–
Cc1ccc(CN2CCc3nc(N4CCN(C)CC4)ncc3C2)cc1,1.27%,–
